Each structure is given as a SMILES string. This is part of a sample that, as a whole, favours compounds with a hit. Of some 83,000 tested, about 20% had one in any assay.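 Step 1: grow cells in 96-well plates. Step 2: add test compound at a single concentration. Step 3: incubate 48 h. Step 4: record percent growth.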 Active and inactive are the calls of the source.

In this assay the test system is OVCAR-5 ovarian. Description: NCI-60 one-dose screen, 48 h (100 = growth as untreated, 0 = no growth, -100 = all killed). The note with it: 10 µM unless noted. As for the experimental part: Growth inhibition of the OVCAR-5 human tumor cell line is measured as a screen for anti-cancer activity. Cells are grown in 96 well plates and exposed to the test compound for 48 hours. Compounds are tested at a single concentration, which is 10^-5 M for most compounds. The reported endpoint is percent growth (GI% or GIPRCNT), where numbers from 0 - 100% represent growth inhibition, and numbers from -100% - 0 represent cell death. For example, a value of 40 represents 60% growth inhibition. A value of 0 means no net growth occurred over the course of the experiment. A value of -40 indicates 40% of cells at the beginning of the experiment died by the end of the experiment. A value of -100 means all cells are dead at the end of the experiment.
NCI-60 Human Tumor Cell Lines Screen was performed using the standard one-dose NCI protocol, which is described in more detail at https://dtp.cancer.gov/discovery_development/nci-60/default.htm.
Compounds with GIPRCNT values below 10 were considered active. Activity score was based on GIPRCNT using the following formula: […]
Score is 0 for GIPRCNT values of 100 or above, 50 for GIPRCNT values of 0, and 100 for GIPRCNT values of -100.
On to `CCN(CC)CCOc1ccc(Nc2ncc3cc(-c4ccc(O)c(C#N)c4)c(=O)n(C)c3n2)cc1`, for which the growth was 88.2% (inactive).
For the compound `Cc1ccc(-c2nc(C#N)c(S(=O)(=O)N3CCN(S(=O)(=O)c4ccccc4)CC3)o2)cc1`, the growth is 19.5% (inactive).
On to `C#CCOc1ccc(/C=N/Nc2nc(-c3cc4cc(Br)ccc4oc3=O)cs2)cc1OC`, for which the growth was 73.9% (inactive).
Next, `Cc1cc2nc3c4ccccc4n(CCNCCN(C)C)c3nc2cc1C`: 39.5% (inactive).
For `Brc1ccc(-c2n(Cc3ccc4ccccc4c3)c(-c3ccccc3)c(-c3ccccc3)[n+]2Cc2ccc3ccccc3c2)cc1`, the growth was -100% (active).
With `CC(=O)/C=C/c1cccc2c1C(=O)NC(C)(c1cc3cc(Br)ccc3oc1=O)N2` (stereo not given), the growth was 30.8% (inactive).
Next, `Cc1ccc(S(=O)(=O)c2nc(S(=O)(=O)c3ccc(C)cc3)c(N3CCN(C)CC3)s2)cc1`: 94.1% (inactive).
Regarding `COc1c(F)ccc(C(=O)Nc2ccc3nc(NC(=O)C4CCCN(S(=O)(=O)c5cccc(Br)c5)C4)sc3c2)c1F` (stereo not given), the growth was 104% (inactive).
`CCC(C)(C)c1ccc(OCCCCN2CCN(c3ccncc3)CC2)cc1`: the growth was 69.2% (inactive).
Next, `COc1cc(CNC(=O)/C=C/c2ccc3c(c2)OCO3)ccc1OCc1cn(-c2ccc([N+](=O)[O-])cc2)nn1`: 97.7% (inactive); `CCOC(=O)/C=C/c1cccc2c1C(=O)NC(C)(c1cc3cc(Cl)ccc3oc1=O)N2` (stereo not given): 50.4% (inactive); `COCOc1ccc2c(=O)c(C)c(C(=O)N[C@@H](Cc3ccccc3)C(O)C(=O)NCCc3ccc(OC)cc3)oc2c1` (stereo not given in full): 116% (inactive).
Next, `Cn1cc(-c2cc(N)n3nc(-c4cn(C)c5ccccc45)cc3n2)c2cc(Br)ccc21`: 5.47% (active).
Next, `C#CCOc1ccc(/C=N/Nc2nc(-c3ccc(F)cc3)cs2)cc1OC`: 84.9% (inactive).
For the compound `N/C(=N\c1nc2ccccc2s1)NC(=O)Nc1c(Cl)cccc1Cl`, the growth was 49.3% (inactive).
Next, `COc1ccc2[nH]cc(-c3cc(N)n4nc(-c5cn(C)c6ccccc56)cc4n3)c2c1`: -85.9% (active); `C=C1CC[C@@H]2[C@]3(C)COC(c4cn[nH]c4-c4cccc(Cl)c4)O[C@@H]3CC[C@@]2(C)[C@@H]1C/C=C1/C(=O)OCC1O` (stereo not given in full): -62% (active).
Next, `C=C1CCC2C3(C)COC(c4ccc(F)cc4)OC3CCC2(C)C1C/C=C1/C(=O)OCC1O` (stereo not given): -6.07% (active).
Turning to `O=C(c1ccccc1)c1ccc2nc(-c3cccc(Cl)c3)[nH]c2c1`, the growth is 107% (inactive).
Next, `COc1ccc(C(=O)/C=C/c2ccc(OCc3ccc(F)cc3)c(OC)c2)cc1OC`: 1.16% (active); `Cc1ccc(S(=O)(=O)c2nc(S(=O)(=O)c3ccc(C)cc3)c(Cl)s2)cc1`: 31.6% (inactive).
In the case of `CC(=O)OC[C@@]1(C)C2CC[C@]3(C)C(CC=C4C5CC(C)(C)CC[C@]5(C(=O)Nc5cccc(C)c5)CC[C@]43C)[C@@]2(C)C[C@@H](OC(C)=O)[C@@H]1OC(C)=O` (stereo not given in full), the growth was 81.2% (inactive).
Next, `COC(=O)C[C@](O)(CCCC(C)(C)O)C(=O)O[C@H]1C(OC)=C[C@@]23CCCN2CCc2cc4c(cc2[C@@H]13)OCO4`: -14.5% (active); `CC1=C(C#N)C2=NNCC(c3ccccc3)=NN2C(c2ccccc2)=C1`: 114% (inactive); `Cc1ccc2c(N)c(C(=O)Nc3ccc(-c4ccccc4)cc3)sc2n1`: 71% (inactive).
Next, `O=C1N/C(=N\c2nccs2)S/C1=C\C=C/c1ccccc1`: 61.8% (inactive).
Next, `CCCCCCCCc1ccc(S(=O)(=O)Nc2ccc(CC)cc2C(=O)O)cc1`: 117% (inactive).
In the case of `COc1cc2oc(-c3cccc(C(=O)Nc4cccc([N+](=O)[O-])c4)c3)cc(=O)c2c(OC)c1OC`, the growth is 83.5% (inactive).
As for `COc1cc(OC)c2c3nc4cc(C)c(C)cc4nc3n(CCN(C)C)c2c1`, the growth is 73.1% (inactive).
Next, `COCOc1cc2c(=O)c(C)c(C(=O)N[C@@H](Cc3ccccc3)C(O)C(=O)NCc3ccccc3)oc2cc1OC` (stereo not given in full): 92.5% (inactive).
Next, `O=C(/C=C/c1ccc(O)c(O)c1)NC1CCOC1O` (stereo not given): 114% (inactive).
Take `COc1c(F)ccc(C(=O)Nc2ccc3nc(NC(=O)C4CCCN(S(=O)(=O)c5cccc(Cl)c5)C4)sc3c2)c1F` (stereo not given): the growth is 102% (inactive).
Next, `O=C(NNc1ccccc1)n1c(=O)c2ccccc2c(=O)n1-c1ccccc1`: 96.1% (inactive); `Nc1nc(C(F)(F)F)cs1`: 113% (inactive).
Next, `N#Cc1c(-c2ccc(Br)cc2)nc2n[nH]c(-c3ccc(Br)cc3)c2c1-c1ccc(F)cc1`: 98.1% (inactive); `COc1ccc(-c2c(Nn3cnnn3)no[n+]2[O-])cc1`: 85.6% (inactive).
On to `COc1cc(-c2cc(-c3cccc(OCC(=O)O)c3)[nH]c(=O)c2C#N)cc(OC)c1OC`, for which the growth is 96.8% (inactive).
Next, `O=C(COc1ccc(NC(=O)Nc2ccc(Cl)c(Cl)c2)cc1)N=Nc1c(O)[nH]c2ccc(Cl)cc12`: -28% (active); `COc1ccc(/C=C2\C(=N)N=C(SCc3nc4ccccc4[nH]3)NC2=O)cc1`: 119% (inactive).
Next, `O=C(C1=CNC(=S)NC1c1ccc(O)cc1)c1cc2ccccc2oc1=O` (stereo not given): 109% (inactive).
